According to article PMC7862700, “An all-to-all approach to the identification of sequence-specific readers for epigenetic DNA modifications on cytosine”:

Key:
Assay in all cases: DAPPL (digital affinity profiling via proximity ligation, sequencing); 10 mM Tris-HCl pH 7.5, 50 mM NaCl, 1 mM DTT, 4% glycerol, room temperature, 30 min; GST-TFs on glutathione beads, 16-mer random dsDNA library, 0.1% formaldehyde crosslink after washing; high values mean tight binding
[1] = target: T1, FEV (Homo sapiens, UniProt Q99581 1-238); conditions: protein: recombinant; tags: N-terminal GST; dsDNA, one strand shown
T1 sequence: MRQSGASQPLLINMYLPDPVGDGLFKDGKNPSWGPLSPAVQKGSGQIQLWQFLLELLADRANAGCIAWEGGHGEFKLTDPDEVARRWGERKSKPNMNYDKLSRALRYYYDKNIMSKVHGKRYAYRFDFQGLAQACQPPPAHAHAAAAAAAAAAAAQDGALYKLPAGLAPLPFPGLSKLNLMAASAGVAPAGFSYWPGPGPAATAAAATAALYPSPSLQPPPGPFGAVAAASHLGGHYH
Method in brief: (§1)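 Binding signal is each hexamer's read frequency for a factor divided by its frequency in the tag-only sample. The factors were GST-fused human transcription factors from yeast, captured on glutathione beads, DNA-barcoded and pooled with that sample. Pools were incubated with 200 nmole of a random double-stranded 16-mer DNA library in Tris/NaCl/DTT/glycerol buffer at room temperature for 30 min, then washed, crosslinked with 0.1% formaldehyde, proximity-ligated with BsaI/T4 ligase (1 h, 37 °C), PCR-amplified and sequenced on an Illumina NextSeq500.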

[2] = target: ETV5 (Homo sapiens, UniProt P41161 1-510); conditions: protein: recombinant; tags: N-terminal GST; dsDNA, one strand shown
ETV5, sequence (P41161 whole entry): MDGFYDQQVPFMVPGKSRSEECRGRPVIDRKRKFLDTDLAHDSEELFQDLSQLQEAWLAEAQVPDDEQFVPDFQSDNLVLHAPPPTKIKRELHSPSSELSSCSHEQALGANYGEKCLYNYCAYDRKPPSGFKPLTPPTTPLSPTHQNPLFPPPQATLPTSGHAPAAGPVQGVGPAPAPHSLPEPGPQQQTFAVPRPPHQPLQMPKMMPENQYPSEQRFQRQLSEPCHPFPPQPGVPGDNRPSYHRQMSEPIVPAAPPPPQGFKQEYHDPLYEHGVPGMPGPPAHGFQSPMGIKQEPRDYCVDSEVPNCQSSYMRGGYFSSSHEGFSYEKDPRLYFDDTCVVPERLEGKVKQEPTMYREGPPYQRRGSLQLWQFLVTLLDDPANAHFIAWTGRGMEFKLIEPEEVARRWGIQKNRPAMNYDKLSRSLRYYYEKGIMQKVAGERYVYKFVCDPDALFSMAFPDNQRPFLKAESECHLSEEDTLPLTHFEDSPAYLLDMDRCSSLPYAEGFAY
Method in brief: as §1

[3] = target: HSF1 (Homo sapiens, UniProt Q00613 1-529); conditions: protein: recombinant; tags: N-terminal GST; chain copies: 3; dsDNA, one strand shown
HSF1, sequence (Q00613 whole entry): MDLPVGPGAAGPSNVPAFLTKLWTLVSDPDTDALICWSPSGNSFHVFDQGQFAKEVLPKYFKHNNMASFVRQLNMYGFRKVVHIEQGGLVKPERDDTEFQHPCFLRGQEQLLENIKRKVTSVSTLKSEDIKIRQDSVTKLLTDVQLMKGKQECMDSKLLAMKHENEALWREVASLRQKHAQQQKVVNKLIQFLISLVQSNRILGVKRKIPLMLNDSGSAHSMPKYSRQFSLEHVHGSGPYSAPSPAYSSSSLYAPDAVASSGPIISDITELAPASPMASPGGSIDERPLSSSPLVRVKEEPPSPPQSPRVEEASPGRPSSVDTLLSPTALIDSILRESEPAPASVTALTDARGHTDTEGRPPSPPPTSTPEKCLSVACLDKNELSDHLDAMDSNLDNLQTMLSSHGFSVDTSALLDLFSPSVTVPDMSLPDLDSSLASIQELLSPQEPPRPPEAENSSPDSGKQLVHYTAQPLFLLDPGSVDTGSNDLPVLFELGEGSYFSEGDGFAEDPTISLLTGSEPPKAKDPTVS
Method in brief: as §1

[4] = target: T2, SPIC (Homo sapiens, UniProt Q8N5J4 1-248); conditions: protein: recombinant; tags: N-terminal GST; dsDNA, one strand shown
T2 sequence: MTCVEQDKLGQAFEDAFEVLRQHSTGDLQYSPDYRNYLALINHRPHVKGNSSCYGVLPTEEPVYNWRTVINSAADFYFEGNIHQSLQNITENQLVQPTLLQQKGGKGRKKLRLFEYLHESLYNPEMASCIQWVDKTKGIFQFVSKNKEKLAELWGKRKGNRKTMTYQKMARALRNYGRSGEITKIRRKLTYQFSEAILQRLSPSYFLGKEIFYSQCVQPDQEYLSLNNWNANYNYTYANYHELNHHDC
Method in brief: as §1

[5] = target: ELF4 (Homo sapiens, UniProt Q99607 1-663); conditions: protein: recombinant; tags: N-terminal GST; dsDNA, one strand shown
ELF4, sequence (Q99607 whole entry): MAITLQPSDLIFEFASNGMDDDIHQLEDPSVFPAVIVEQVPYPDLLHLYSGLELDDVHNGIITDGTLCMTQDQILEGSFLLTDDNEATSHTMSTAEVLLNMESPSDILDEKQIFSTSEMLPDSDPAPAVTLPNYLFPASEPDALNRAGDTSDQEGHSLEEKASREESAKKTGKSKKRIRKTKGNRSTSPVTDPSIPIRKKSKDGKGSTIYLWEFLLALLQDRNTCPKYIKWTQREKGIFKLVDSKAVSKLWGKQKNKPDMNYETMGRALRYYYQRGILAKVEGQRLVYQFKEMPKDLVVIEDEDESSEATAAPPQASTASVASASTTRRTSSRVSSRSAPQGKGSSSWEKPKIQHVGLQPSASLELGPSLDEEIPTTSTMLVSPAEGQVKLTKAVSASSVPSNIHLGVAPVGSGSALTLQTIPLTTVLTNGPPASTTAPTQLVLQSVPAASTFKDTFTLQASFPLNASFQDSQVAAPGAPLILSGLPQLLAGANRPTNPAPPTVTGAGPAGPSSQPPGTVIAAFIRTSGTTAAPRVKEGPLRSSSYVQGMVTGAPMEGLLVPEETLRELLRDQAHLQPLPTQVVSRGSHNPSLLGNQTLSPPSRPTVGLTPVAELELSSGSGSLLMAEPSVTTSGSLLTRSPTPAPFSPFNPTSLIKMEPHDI
Method in brief: as §1

[6] = target: T3, ELK4 (Homo sapiens, UniProt P28324-2 1-405); conditions: protein: recombinant; tags: N-terminal GST; dsDNA, one strand shown
T3 sequence: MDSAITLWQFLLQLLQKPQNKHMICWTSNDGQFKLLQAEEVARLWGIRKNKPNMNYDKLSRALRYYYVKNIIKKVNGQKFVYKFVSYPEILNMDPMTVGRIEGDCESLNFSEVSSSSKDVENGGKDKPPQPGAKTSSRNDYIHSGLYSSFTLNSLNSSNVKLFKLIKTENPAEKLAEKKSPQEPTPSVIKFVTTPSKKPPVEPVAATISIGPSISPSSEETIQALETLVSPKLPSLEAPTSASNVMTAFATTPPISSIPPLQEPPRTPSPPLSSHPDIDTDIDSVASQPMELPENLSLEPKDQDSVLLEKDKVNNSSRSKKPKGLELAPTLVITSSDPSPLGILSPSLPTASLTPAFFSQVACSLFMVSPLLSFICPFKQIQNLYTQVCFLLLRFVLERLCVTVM
Method in brief: as §1

[7] = target: T4, ETV2 (Homo sapiens, UniProt O00321 1-342); conditions: protein: recombinant; tags: N-terminal GST; dsDNA, one strand shown
T4 sequence: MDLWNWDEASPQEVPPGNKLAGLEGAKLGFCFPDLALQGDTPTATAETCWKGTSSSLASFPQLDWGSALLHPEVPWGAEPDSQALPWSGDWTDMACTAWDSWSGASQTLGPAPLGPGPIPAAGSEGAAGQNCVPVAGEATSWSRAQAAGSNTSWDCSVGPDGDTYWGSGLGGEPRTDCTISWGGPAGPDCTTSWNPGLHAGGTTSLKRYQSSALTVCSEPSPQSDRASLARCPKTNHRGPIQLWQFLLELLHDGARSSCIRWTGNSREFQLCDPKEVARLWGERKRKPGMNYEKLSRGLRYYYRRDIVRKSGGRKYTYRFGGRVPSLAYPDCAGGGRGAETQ
Method in brief: as §1

[8] = target: T5, ELF3 (Homo sapiens, UniProt P78545 1-371); conditions: protein: recombinant; tags: N-terminal GST; dsDNA, one strand shown
T5 sequence: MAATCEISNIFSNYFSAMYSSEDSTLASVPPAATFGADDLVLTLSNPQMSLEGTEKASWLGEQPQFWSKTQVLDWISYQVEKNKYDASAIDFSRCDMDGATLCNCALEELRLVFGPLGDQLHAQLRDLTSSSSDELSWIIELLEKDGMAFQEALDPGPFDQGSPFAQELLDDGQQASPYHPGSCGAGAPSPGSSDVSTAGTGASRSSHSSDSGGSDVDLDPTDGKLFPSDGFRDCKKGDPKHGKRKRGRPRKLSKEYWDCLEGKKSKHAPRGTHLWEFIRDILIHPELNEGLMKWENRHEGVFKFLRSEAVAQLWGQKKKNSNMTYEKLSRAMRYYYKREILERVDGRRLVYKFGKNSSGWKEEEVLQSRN
Method in brief: as §1

[9] = target: CRX (Homo sapiens, UniProt O43186 1-299); conditions: protein: recombinant; tags: N-terminal GST; dsDNA, one strand shown
CRX, sequence (O43186 whole entry): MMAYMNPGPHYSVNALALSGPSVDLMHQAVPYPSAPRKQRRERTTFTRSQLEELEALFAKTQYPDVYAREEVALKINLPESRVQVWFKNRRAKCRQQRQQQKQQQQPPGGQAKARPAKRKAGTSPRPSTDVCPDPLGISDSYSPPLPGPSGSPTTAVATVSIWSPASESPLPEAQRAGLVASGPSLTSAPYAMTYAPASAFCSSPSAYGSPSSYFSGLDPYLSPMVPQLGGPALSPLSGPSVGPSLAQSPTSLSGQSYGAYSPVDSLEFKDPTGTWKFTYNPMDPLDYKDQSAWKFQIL
Method in brief: as §1

[10] = target: ETV1 (Homo sapiens, UniProt P50549 1-477); conditions: protein: recombinant; tags: N-terminal GST; dsDNA, one strand shown
ETV1, sequence (P50549 whole entry): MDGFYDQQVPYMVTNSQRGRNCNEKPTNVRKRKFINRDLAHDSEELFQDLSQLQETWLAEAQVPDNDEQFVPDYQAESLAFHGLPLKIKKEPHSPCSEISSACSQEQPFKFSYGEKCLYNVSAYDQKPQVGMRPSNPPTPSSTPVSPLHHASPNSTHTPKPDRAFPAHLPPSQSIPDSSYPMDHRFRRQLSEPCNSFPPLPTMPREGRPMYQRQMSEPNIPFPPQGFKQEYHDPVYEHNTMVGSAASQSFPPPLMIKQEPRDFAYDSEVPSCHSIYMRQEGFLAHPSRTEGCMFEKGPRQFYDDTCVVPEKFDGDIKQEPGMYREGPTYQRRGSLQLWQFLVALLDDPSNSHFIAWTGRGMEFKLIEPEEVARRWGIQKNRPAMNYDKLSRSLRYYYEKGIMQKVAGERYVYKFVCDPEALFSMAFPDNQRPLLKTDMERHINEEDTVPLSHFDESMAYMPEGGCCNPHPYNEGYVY
Method in brief: as §1

[11] = target: T6, ERF (Homo sapiens, UniProt P50548 1-548); conditions: protein: recombinant; tags: N-terminal GST; dsDNA, one strand shown
T6 sequence: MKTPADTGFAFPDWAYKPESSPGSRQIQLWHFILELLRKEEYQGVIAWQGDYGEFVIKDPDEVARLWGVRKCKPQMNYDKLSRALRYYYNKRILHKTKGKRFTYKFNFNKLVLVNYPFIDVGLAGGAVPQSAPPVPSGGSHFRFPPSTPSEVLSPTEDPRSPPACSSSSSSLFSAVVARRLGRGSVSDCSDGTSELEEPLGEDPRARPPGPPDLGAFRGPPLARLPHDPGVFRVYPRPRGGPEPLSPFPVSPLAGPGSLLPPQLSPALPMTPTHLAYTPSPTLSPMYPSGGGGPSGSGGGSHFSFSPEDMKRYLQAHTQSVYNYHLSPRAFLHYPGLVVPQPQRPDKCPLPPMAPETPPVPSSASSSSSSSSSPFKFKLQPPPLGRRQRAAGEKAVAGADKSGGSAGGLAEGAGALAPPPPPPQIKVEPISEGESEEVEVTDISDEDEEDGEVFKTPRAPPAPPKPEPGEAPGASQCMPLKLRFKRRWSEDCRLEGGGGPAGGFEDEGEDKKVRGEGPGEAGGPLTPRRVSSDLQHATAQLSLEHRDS
Method in brief: as §1

[12] = target: T7, ETV3L (Homo sapiens, UniProt Q6ZN32 1-361); conditions: protein: recombinant; tags: N-terminal GST; dsDNA, one strand shown
T7 sequence: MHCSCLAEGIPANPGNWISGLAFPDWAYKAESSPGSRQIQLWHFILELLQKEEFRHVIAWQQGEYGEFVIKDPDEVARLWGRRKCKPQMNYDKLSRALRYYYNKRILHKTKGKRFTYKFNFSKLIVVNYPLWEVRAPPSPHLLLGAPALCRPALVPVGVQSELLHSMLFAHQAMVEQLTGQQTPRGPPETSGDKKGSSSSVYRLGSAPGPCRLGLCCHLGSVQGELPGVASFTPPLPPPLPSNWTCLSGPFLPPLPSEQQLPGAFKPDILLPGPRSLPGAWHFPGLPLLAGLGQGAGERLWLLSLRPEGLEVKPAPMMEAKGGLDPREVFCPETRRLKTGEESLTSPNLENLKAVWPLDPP
Method in brief: as §1

[13] = target: T8, ETS2 (Homo sapiens, UniProt P15036 1-469); conditions: protein: recombinant; tags: N-terminal GST; dsDNA, one strand shown
T8 sequence: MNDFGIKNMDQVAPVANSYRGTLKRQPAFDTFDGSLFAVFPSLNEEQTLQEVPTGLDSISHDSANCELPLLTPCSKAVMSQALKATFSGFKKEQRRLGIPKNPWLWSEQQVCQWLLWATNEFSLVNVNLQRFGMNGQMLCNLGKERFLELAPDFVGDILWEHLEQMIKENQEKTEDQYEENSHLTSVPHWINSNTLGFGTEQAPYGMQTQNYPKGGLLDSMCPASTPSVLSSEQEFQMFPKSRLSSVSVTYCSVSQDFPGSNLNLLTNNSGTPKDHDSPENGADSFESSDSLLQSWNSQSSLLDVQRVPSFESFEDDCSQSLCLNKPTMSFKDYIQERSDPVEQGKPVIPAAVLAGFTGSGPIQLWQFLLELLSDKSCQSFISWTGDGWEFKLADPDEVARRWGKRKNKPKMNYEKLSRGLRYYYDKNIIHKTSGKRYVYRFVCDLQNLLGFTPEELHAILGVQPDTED
Method in brief: as §1

[14] = target: T9, SPDEF (Homo sapiens, UniProt O95238 1-335); conditions: protein: recombinant; tags: N-terminal GST; dsDNA, one strand shown
T9 sequence: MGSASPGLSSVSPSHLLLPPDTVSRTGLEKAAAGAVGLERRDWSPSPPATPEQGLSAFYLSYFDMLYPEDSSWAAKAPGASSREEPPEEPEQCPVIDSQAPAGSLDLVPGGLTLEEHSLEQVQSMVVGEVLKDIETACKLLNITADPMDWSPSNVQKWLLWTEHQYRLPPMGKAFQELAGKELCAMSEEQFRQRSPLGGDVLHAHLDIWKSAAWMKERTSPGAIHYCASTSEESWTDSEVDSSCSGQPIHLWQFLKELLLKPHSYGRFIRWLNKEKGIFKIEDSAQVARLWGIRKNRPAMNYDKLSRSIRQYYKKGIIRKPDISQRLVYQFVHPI
Method in brief: as §1

[15] = target: T10, ETV7 (Homo sapiens, UniProt Q9Y603 1-341); conditions: protein: recombinant; tags: N-terminal GST; dsDNA, one strand shown
T10 sequence: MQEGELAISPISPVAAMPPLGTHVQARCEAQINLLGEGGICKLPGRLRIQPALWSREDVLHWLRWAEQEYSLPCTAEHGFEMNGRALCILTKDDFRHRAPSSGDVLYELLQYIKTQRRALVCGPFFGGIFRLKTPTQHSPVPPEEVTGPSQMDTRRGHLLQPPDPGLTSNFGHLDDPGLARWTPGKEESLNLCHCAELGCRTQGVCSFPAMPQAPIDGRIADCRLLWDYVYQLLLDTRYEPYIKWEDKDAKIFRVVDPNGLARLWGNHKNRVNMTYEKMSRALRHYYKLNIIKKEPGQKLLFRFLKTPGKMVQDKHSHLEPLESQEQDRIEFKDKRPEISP
Method in brief: as §1

[16] = target: T11, ELF5 (Homo sapiens, UniProt Q9UKW6-2 1-255); conditions: protein: recombinant; tags: N-terminal GST; dsDNA, one strand shown
T11 sequence: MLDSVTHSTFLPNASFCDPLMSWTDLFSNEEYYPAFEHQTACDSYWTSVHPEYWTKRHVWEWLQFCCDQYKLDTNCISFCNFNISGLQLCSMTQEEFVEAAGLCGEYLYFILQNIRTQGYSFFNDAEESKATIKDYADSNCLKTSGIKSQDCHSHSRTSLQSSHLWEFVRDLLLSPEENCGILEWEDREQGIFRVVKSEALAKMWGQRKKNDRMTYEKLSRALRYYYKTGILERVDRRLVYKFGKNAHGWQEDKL
Method in brief: as §1

[17] = target: T12, ETV3 (Homo sapiens, UniProt P41162-2 1-143); conditions: protein: recombinant; tags: N-terminal GST; dsDNA, one strand shown
T12 sequence: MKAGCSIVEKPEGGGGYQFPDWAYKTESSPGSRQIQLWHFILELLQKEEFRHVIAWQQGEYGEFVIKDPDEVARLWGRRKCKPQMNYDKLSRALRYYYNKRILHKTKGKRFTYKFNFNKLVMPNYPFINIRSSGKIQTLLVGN
Method in brief: as §1

[18] = target: ETV6 (Homo sapiens, UniProt P41212 1-452); conditions: protein: recombinant; tags: N-terminal GST; dsDNA, one strand shown
ETV6, sequence (P41212 whole entry): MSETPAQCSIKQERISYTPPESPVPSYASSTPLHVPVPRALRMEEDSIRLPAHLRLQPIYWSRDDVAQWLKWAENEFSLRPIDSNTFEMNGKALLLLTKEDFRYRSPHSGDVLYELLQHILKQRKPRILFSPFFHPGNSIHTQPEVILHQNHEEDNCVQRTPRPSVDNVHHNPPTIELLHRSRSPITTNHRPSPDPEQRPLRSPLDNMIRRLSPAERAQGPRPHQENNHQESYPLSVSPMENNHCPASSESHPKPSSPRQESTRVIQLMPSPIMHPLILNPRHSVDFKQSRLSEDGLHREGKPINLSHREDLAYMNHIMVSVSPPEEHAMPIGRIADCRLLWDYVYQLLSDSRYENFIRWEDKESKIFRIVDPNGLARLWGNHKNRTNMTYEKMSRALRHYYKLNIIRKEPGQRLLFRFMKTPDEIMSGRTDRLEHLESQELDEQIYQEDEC
Method in brief: as §1

Sequence	binding signal [1]	binding signal [2]	binding signal [3]	binding signal [4]	binding signal [5]	binding signal [6]	binding signal [7]	binding signal [8]	binding signal [9]	binding signal [10]	binding signal [11]	binding signal [12]	binding signal [13]	binding signal [14]	binding signal [15]	binding signal [16]	binding signal [17]	binding signal [18]
ACCGAT	1.06 fold enrichment (6-mer frequency, TF over GST control)	1.08 fold enrichment (6-mer frequency, TF over GST control)	1.14 fold enrichment (6-mer frequency, TF over GST control)	1.33 fold enrichment (6-mer frequency, TF over GST control)	1.24 fold enrichment (6-mer frequency, TF over GST control)	1.15 fold enrichment (6-mer frequency, TF over GST control)	1.19 fold enrichment (6-mer frequency, TF over GST control)	1.22 fold enrichment (6-mer frequency, TF over GST control)	1.24 fold enrichment (6-mer frequency, TF over GST control)	1.12 fold enrichment (6-mer frequency, TF over GST control)	1.05 fold enrichment (6-mer frequency, TF over GST control)	1.11 fold enrichment (6-mer frequency, TF over GST control)	1.11 fold enrichment (6-mer frequency, TF over GST control)	1.05 fold enrichment (6-mer frequency, TF over GST control)	1.08 fold enrichment (6-mer frequency, TF over GST control)	1.04 fold enrichment (6-mer frequency, TF over GST control)	1.13 fold enrichment (6-mer frequency, TF over GST control)	1.08 fold enrichment (6-mer frequency, TF over GST control)
TCTAAA	1.15 fold enrichment (6-mer frequency, TF over GST control)	1.15 fold enrichment (6-mer frequency, TF over GST control)	1.46 fold enrichment (6-mer frequency, TF over GST control)	1.46 fold enrichment (6-mer frequency, TF over GST control)	1.27 fold enrichment (6-mer frequency, TF over GST control)	1.3 fold enrichment (6-mer frequency, TF over GST control)	1.27 fold enrichment (6-mer frequency, TF over GST control)	1.14 fold enrichment (6-mer frequency, TF over GST control)	1.6 fold enrichment (6-mer frequency, TF over GST control)	1.16 fold enrichment (6-mer frequency, TF over GST control)	1.17 fold enrichment (6-mer frequency, TF over GST control)	1.18 fold enrichment (6-mer frequency, TF over GST control)	1.21 fold enrichment (6-mer frequency, TF over GST control)	1.21 fold enrichment (6-mer frequency, TF over GST control)	1.18 fold enrichment (6-mer frequency, TF over GST control)	1.16 fold enrichment (6-mer frequency, TF over GST control)	1.28 fold enrichment (6-mer frequency, TF over GST control)	1.12 fold enrichment (6-mer frequency, TF over GST control)
